# Reference: ChEMBL document CHEMBL3988442, “University of Dundee, Small-Polar-MMV Screening Library” (2021)
# Hit rate of the full screen: of about 48,000 compounds, about 13,000 (27%) showed an effect of 50% or more. Some of the results follow.
# System: Wolbachia pipientis
# Experiment: Anti-Wolbachia Cell-Based Screen
# Format: functional
# Parameters: scale not given: in the data most compounds retested in dose-response had high values
# Conditions: 5 µM
row,Compound,Percent Effect [%]
1,CCS(=O)(=O)N1CCc2c(nc(C3CCCN3)nc2NC)C1.Cl (centres undefined),89.89
2,Cc1cccc(NCC(=O)NC2(C#N)CCCC2)c1C(=O)N1CCCC1,-22.31
3,CN(C)Cc1cc(C2CCN(C(=O)C3CC34CCC4)CC2)nn1C.Cl (centres undefined),106.1
4,N#Cc1cn[nH]c1NCc1cc(Cl)cc(Cl)c1O,77.61
5,CCOC(=O)N1CCN(c2nc(NC3CC3)c3ccccc3n2)CC1.Cl,12.46
6,c1cnc(-c2nc(CNCCn3cccn3)cs2)nc1,-8.125
7,c1ccc(-c2nc(CN3CCOC(Cn4cncn4)C3)cs2)cc1 (centres undefined),125.5
8,Cc1csc(C2(NCc3nc(-c4ccco4)no3)CCCC2)n1,-16
9,COc1ccc(CNCc2ccnc(N3CCOCC3)c2)cc1OC,-3.598
10,COc1c(CNC2CCN(c3ncccn3)CC2)c(C(C)C)nn1C,-7.484
11,Cc1c(C(=O)N2CCC(N3CCCCC3)CC2)n(C)c2ccc(Cl)cc12,0.1052
12,CC1=Nc2c(c(=O)[nH]n2C(C)C)C(c2cccs2)S1 (centres undefined),-8.42
13,CC(C)OCCCNC(=O)CS(=O)(=O)Cc1cccc(Cl)c1,109.4
14,Cc1cnn(C2CN(Cc3nc(-c4ccsc4)no3)C2)c1,107.2
15,O=C(CNC(=O)c1cnc2ccccc2c1O)NCCn1ccnc1,-3.022
16,COc1ccc(NC(=O)Cn2nc(C)ccc2=O)cc1OC,11.2
17,CC(C)c1nc(CC(=O)N(C)Cc2ccc3c(c2)OCO3)cs1,-4.138
18,CCc1noc(CNc2ccc(CC(=O)N3CCSCC3)cc2)n1,21.21
19,COc1cc(CN(C)C(=O)NCC(=O)NC(C)C)ccc1SC,-30.2
20,O=C(O)C(F)(F)F.O=C(O)C(F)(F)F.c1cncc(CN2CCOC(c3ncn4c(C5CC5)cccc34)C2)c1 (centres undefined),-19.22

row,Compound,Percent Effect [%]
1,Cc1cc2cc(CNC3CCN(CC(=O)N(C)C)CC3)oc2cc1C,-4.492
2,COCCc1noc(CNC2CCc3nc(C(C)C)nn3C2)n1 (centres undefined),-13.08
3,CCN1CCCCC1C(=O)N1CCC(OC2CCCC2)CC1 (centres undefined),102.5
4,Cc1cc2c(=O)n3c(nc2s1)CCN(C(=O)c1cnn(C)c1C)CC3,-11.91
5,Cc1nc(-c2cccc(N3CCC(NC4CCOCC4)CC3)c2)cs1,-8.689
6,CC(C(=O)N1CCC(c2[nH]ncc2-c2ccccc2)CC1)n1cncn1 (centres undefined),96.41
7,Cc1ncc(CNC(C)(C)CO)c2cc(C(=O)c3ccc(Br)cc3)oc12,82.9
8,COC(=O)c1ccoc1CN(C)CC(=O)NC1CCS(=O)(=O)C1 (centres undefined),105.9
9,CC(C(=O)Nc1ncccn1)N1CCC(n2ccnc2)CC1 (centres undefined),-2.043
10,O=C(O)C(F)(F)F.c1cnc(N2CCO[C@H]3CN(Cc4cc[nH]n4)C[C@H]32)cn1,-10.59
11,CCN1CC2(CCC1=O)CCN(Cc1nncn1C(C)C)CC2,3.317
12,CCOc1ccnc(N2CCN(C(=O)c3ccn(C)c(=O)c3)CC2)n1,88.48
13,Cc1cc(NC(=O)C(C)Nc2ccn(Cc3ccccn3)n2)on1 (centres undefined),-74.41
14,Cc1ccc(CNC(=O)c2c[nH]nc2NC(=O)C2CCC2)cc1,4.147
15,CN1C(=O)CC(c2cnn(C)c2)C12CCN(C(=O)c1ccc[nH]1)CC2 (centres undefined),-12.5
16,Cn1cc(CN(CC2(O)CNCCOC2)C2CCCCC2)cn1 (centres undefined),106.6
17,Cc1ccc(C2(C(=O)N3CCC(n4cc(C(C)O)nn4)CC3)CC2)cc1 (centres undefined),-9.43
18,O=C(O)C(F)(F)F.O=C(O)C(F)(F)F.O=C(O)c1cc2c(nc1NCC1CC1)CCN(C1CCOC1)CC2 (centres undefined),-1.204
19,CSc1cc2c(cc1NC(=O)NCc1ccncc1)OCCO2,0.1832
20,Cc1ccccc1C(=O)N1C[C@@H]2[C@@H](CN(C)CCc3ccccn3)[C@@H]2C1,-8.245

row,Compound,Percent Effect [%]
1,CCCN(C)CC1CCN(c2ncc(Br)cn2)C1 (centres undefined),-2.862
2,Cn1cc(CN2CCC(F)(F)C3(CCN(c4cnccn4)C3)C2)cn1.O=C(O)C(F)(F)F.O=C(O)C(F)(F)F (centres undefined),-4.979
3,Cc1noc(-c2cccnc2N2CCOC(C)(c3cnn(C)c3)C2)n1 (centres undefined),-3.53
4,Cc1nc(CSCCC(=O)NCCNC(=O)OC(C)(C)C)cs1,-7.243
5,c1ccc(-n2cncn2)c(CNCCn2cccn2)c1,-10.78
6,COCc1c(C(=O)NC2CCCC2)nnn1-c1ccc(C)cc1,-4.164
7,Cc1ccc(OC[C@@H]2CNC[C@H](C(=O)NCC3CCCO3)C2)cn1 (some centres undefined),2.624
8,O=C(NCCC1CN(C2CCCC2)CCO1)c1cc(=O)[nH]c(=O)[nH]1 (centres undefined),90.1
9,COC(=O)c1cc(C(=O)N2CCOCC2(C)C)n(-c2ccccc2)n1,-5.811
10,Nc1nc2c(c(N3CCC(CN4CCCC4=O)CC3)n1)CCNCC2,-8.42
11,COCCN(C)C[C@@H]1CN(C(=O)C(C)(C)c2ccccc2)C[C@@H]1CO,115.8
12,CNc1ncc(CN(C)Cc2cc(O)c3cccc(Cl)c3n2)cn1,-16.65
13,Cc1ccsc1CN(CCN(C)C)C(=O)c1ccc(C#N)nc1,-1.147
14,CC(=O)N1CCO[C@@H]2CN(S(=O)(=O)c3cccnc3)C[C@@H]2C1.O=C(O)C(F)(F)F,105.8
15,CN(C)c1ccccc1C(=O)N1CCCC(c2cccc(C(=O)O)c2)C1 (centres undefined),94.85
16,O=C(CN1CCCCC1C1OCCO1)Nc1ccc(F)c(F)c1 (centres undefined),-7.301
17,COC(=O)C1CCN(C(=O)NCC(C)Cc2cccs2)CC1 (centres undefined),-16.38
18,CN(C)CCN1C(=O)C[C@@H]2[C@@H]1CCN2S(=O)(=O)c1ccccc1.O=C(O)C(F)(F)F,-18.17
19,COCc1cnc2n1CCN(S(=O)(=O)N(C)C)C2C (centres undefined),6.284
